The campaign covered roughly 390,000 compounds. About 760 (0.19%) were called active. Where a call stands in place of a potency, no number is given. Not shown: some 3% with an inconclusive outcome. The call rests on the fitted dose curve; in most records, active means well fitted inhibition curve with a large enough effect; inconclusive means small, poorly fitted or top-dose-only effect; inactive means flat fitted curve, though single readings scatter. Many of the other results were omitted from the sample, so actives are more common in it than they were.
Assay: qHTS for Inhibitors of Vif-A3F Interactions: qHTS; further: nearly all actives have a fitted effect of over 65% in size
Conditions: HeLa A3F-eYFP + Vif (tagged APOBEC3F with the HIV-1 protein that degrades it), YFP fluorescence increase; series mostly up to 46.1 µM
How it was run: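 Fluorescence increase (Ex 488/Em 500-530) after overnight compound treatment at 37 deg C flags inhibition of Vif-driven A3F-eYFP loss in stable HeLa A3F-eYFP/Vif cells seeded overnight beforehand.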
Potency means the concentration at half of the fitted maximal effect.

SMILES	Potency
O=C1C(Cl)=C(Oc2ccccc2)C(=O)c2ccccc21	10 µM (active)
CCOc1ccc(/C=C(\C#N)c2nc3ccccc3c(=O)[nH]2)cc1OC	inactive
CCOC(=O)C(Cc1ccccc1)NC(=O)CCc1c(C)nc2c(c(C)nn2-c2ccc(C)c(C)c2)c1C (stereo not given)	inactive
CCCN1CCN(CCCNC(=O)Cn2nc(CC)n3c(cc4occc43)c2=O)CC1	inactive
CCC1CN(S(=O)(=O)c2cc(-c3cc(C)no3)ccc2C)c2cc(C)ccc2O1 (stereo not given)	inactive
Cc1ccc(CNC(=O)c2cccc3c2C(=O)c2ccc(N4CCC(C)CC4)cc2S3(=O)=O)cc1	12.6 µM (active)
CC1=CC(C)(C)Nc2ccc(OC(=O)CN3C(=O)C4CCCCC4C3=O)cc21 (stereo not given)	31.6 µM (active)
O=C(COc1ccccc1F)Nc1ccc(C(=O)OCc2cc(=O)n3nc(C4CC4)sc3n2)cc1	inactive
CCOc1ccccc1N(C)C(=O)c1cc2c(s1)-c1ccccc1OC2	inactive
Cc1cccn2c(=O)c(C(=O)NC(C)c3ccccc3)cnc12 (stereo not given)	inactive
Cc1nn2c(=O)cc(COC(=O)CNC(=O)c3ccc(F)cc3)nc2s1	inactive
Cc1ccc(NC(=O)CSc2nc3c([nH]c4ccccc43)c(=O)n2-c2ccccc2)c(C)c1	inactive
CCc1nnc(SCc2c(F)cccc2Cl)c2cc3sccc3n12	inactive
CCc1nc(Nc2ccc3nccnc3c2)c2oc3ccccc3c2n1	22.4 µM (active)
CCCCn1c(N)c(N(CCC(C)C)C(=O)c2ccc(COc3ccccc3)o2)c(=O)[nH]c1=O	inactive
CCOC(=O)c1ccc(NC(=O)CC2C(=O)N(c3cccc(OC)c3)C(=O)N2C2CCCCC2)cc1 (stereo not given)	inactive
Cc1ccc(-n2nc(CO)c(C(=O)NCCc3ccccc3)n2)cc1	inactive
COc1cccc(/C=N/NC(=O)c2[nH]nc3c2CCc2ccccc2-3)c1O	25.1 µM (active)
S=C(NN=Cc1ccccn1)Nc1ccccn1	11.2 µM (active)
Cc1oc2ncnc(N3CCCCC3)c2c1C(=O)N1CCN(c2cccc(Cl)c2)CC1	inactive
Cc1ccccc1Cn1nc(C)c(NC(=O)c2cc(-c3ccc(F)cc3)on2)c1C	inactive
Cc1cc(C)cc(NC(c2nnc(-c3cccc(F)c3)o2)c2ccc(F)cc2Cl)c1 (stereo not given)	inactive
O=C(Nc1ccc(S(=O)(=O)N2CCC(c3nc4ccccc4s3)CC2)cc1)c1ccccc1F	inactive
S=c1[nH]c2ccccc2c2ccccc12	inactive
CCN(CCCNC(=O)c1cc2cc3cc(OC)ccc3nc2s1)c1ccccc1	inactive

SMILES	Potency
Cc1ccc(COC(=O)CN2C(=O)NC3(CCCC3)C2=O)cc1	inactive
CCOc1ccc(S(=O)(=O)c2cn(Cc3ccc(OC)cc3)c3ccc(F)cc3c2=O)cc1	inactive
O=C1CCCc2cc(S(=O)(=O)N3CCCC(C(=O)NCc4ccccc4)C3)ccc2N1 (stereo not given)	inactive
CCN1CCN(CCCNC(=O)c2cnn(-c3ccc(C)cc3C)c2C2CCN(C(=O)OC(C)(C)C)CC2)CC1	inactive
O=C(Nc1cccc2c1N(C(=O)c1ccco1)CCC2)c1ccco1	inactive
COc1ccc(NC(=O)c2cnc(Nc3ccc(C)c(Cl)c3)c3ccccc23)cc1OC	inactive
CCCCn1c(N)c(N(CCC(C)C)C(=O)c2ccc([N+](=O)[O-])o2)c(=O)[nH]c1=O	10 µM (active)
COc1ccc(-c2nc3sc(CCNC(=O)C(C)(C)C)c(C)n3n2)cc1	inactive
O=C(COc1ccccc1)NCc1ccc2c(c1)CCN2C(=O)c1ccc(F)cc1	inactive
CC(=O)c1cccc(NC(=O)C2CCCN(S(=O)(=O)c3cccc4nonc34)C2)c1 (stereo not given)	31.6 µM (active)
COc1ccc(NC(=O)CSc2nnc(-c3nnn(-c4ccc(F)cc4)c3C)o2)cc1	inactive
CCOc1cc(C(=O)NCCc2csc3nc(-c4ccc(C)cc4)nn23)cc(OCC)c1OCC	inactive
O=C(Nc1ccccc1F)C(c1ccccc1)N1Cc2ccccc2C1=O (stereo not given)	inactive
COc1ccc(C2CC(c3cccs3)=Nc3ccccc3S2)cc1OC (stereo not given)	inactive
CCOc1ccccc1NC(=O)Cn1nnc(C(=O)Nc2ccc(C)c(C)c2)c1N	inactive
Cc1oc2ncn(CC(C)C)c(=O)c2c1C(=O)N1CCN(c2ccccc2F)CC1	inactive
Fc1ccc(-c2nn(-c3ccccc3Cl)c3c2cnc2ccccc23)cc1	inactive
COc1cc(NC(=O)Cn2c(=O)n(Cc3ccco3)c(=O)c3oc4ccccc4c32)cc(OC)c1	inactive
Cc1ccc(CNC(=O)CCc2c(C)nn(-c3ccc(N4CCCC4)nn3)c2C)cc1	inactive
O=C(CSc1oc(-c2ccco2)nc1S(=O)(=O)c1ccccc1)c1ccc(Cl)cc1	inactive
O=C(Cn1nc(C(F)(F)F)c2c1CCCC2)Nc1ccc(Cl)cc1	inactive
CCOC(=O)c1c(N)n(-c2cccc(C)c2C)c2nc3ccccc3nc12	inactive
CCOC(=O)c1cccc(NC(=O)c2cc(S(=O)(=O)N3CCCC(C)C3)cn2C)c1 (stereo not given)	inactive
Cc1cccc2cc3c(N)c(C(=O)N4CCCc5ccccc54)sc3nc12	11.2 µM (active)
O=C(CC1Nc2ccccc2NC1=O)Nc1ccccc1 (stereo not given)	12.6 µM (active)

SMILES	Potency
Cc1ccc2nc(/C(C#N)=C/c3ccccc3F)[nH]c2c1	inactive
CCc1cccc(CC)c1NC(=O)Cn1c(=O)c(-c2cc(C)ccc2NC(C)=O)nc2ccccc21	inactive
CCN(CC)C(=O)CSc1nc2cc3c(cc2c(=O)n1CCCC(=O)NCc1ccc2c(c1)OCO2)OCO3	inactive
COC(=O)c1ccccc1NC(=O)c1ccc(COc2ccccc2Cl)o1	inactive
O=c1c2cccnc2n(Cc2cccc(F)c2)c(=O)n1Cc1ccccc1Cl	inactive
Cc1cc(C)c(/C=C2\C(=O)Nc3ccccc32)[nH]1	12.6 µM (active)
CCOC(=O)c1nnn(CC(=O)Nc2cccc(F)c2)c1C(=O)OCC	inactive
CCCn1c(NCc2ccccc2F)nc2ccccc21	inactive
CCCCOc1ccc(C(=O)N2CC(=O)Nc3ccc(Br)cc3C2c2ccc(F)cc2)cc1 (stereo not given)	inactive
CCCOc1ccc(-c2cccc(NS(=O)(=O)c3ccccc3)c2)nn1	inactive
COc1cc(/C=C(\C#N)c2nc3ccccc3[nH]2)ccc1O	12.6 µM (active)
NS(=O)(=O)c1ccc(NC(=O)COc2ccc(S(=O)(=O)NC3CCCCC3)cc2)cc1	inactive
Cc1ccccc1C1CC(c2cccs2)=NN1S(C)(=O)=O (stereo not given)	17.8 µM (active)
COc1cc(NS(=O)(=O)c2cccs2)cc(OC)c1	inactive
CSc1ccc(NC(=O)Cn2nnnc2-c2ccccc2F)cc1	inactive
Cc1ccc(N2CC(C(=O)Nc3ccc(N(C)C)cc3)CC2=O)cc1Cl (stereo not given)	inactive
O=C(NCc1ccccc1)c1ccc2c(c1)nc1n2CCCCC1	inactive
O=C(N/C(=C/c1ccc(Cl)cc1)C(=O)N1CCCCC1)c1ccco1	inactive
COc1ccc(NC(=O)CSc2nccn2Cc2ccc3c(c2)OCO3)cc1	inactive
Cc1nn(CC(=O)N2CCN(c3cccc(C(F)(F)F)c3)CC2)c(=O)c2cc3sccc3n12	inactive
COc1ccc(-c2nc3cnccn3c2NC2CCCCC2)cc1-c1cccc(Cl)c1	22.4 µM (active)
CCOc1ccc(CNC(=O)C2CCCN(S(=O)(=O)N(CC)c3ccc(OCC)cc3)C2)cc1 (stereo not given)	inactive
COc1ccc(/C=C/c2nc(C#N)c(NCc3ccc(F)cc3)o2)cc1OC	inactive
COc1ccc(Nc2ncc(C(=O)Nc3cc(C)ccc3OC)c3ccccc23)cc1	inactive
CCn1cc2nc(SCc3cccc(F)c3)n(CCc3ccccc3)c(=O)c2n1	inactive

SMILES	Potency
COc1cc(OC)c(OC)cc1/C=C/c1nc2ccccc2c(=O)n1-c1ccc(Br)c(C)c1	inactive
Cn1c(COc2ccccc2C(C)(C)C)nc2ccccc21	inactive
Cc1ccc2nc(COc3ccccc3NC(=O)Nc3ccc(F)c(Cl)c3)cc(=O)n2c1	inactive
O=[N+]([O-])c1cc(S(=O)(=O)Nc2cccc(Cl)c2)ccc1N=Nc1c(O)[nH]c2ccccc12	inactive
CCOC(=O)c1cc(-c2ccccc2)n(CCC(=O)Nc2ccccc2CC)c1C	inactive
CCC(=O)N1CCc2cc(S(=O)(=O)NC(Cc3ccccc3)C(=O)NCc3ccccc3)ccc21 (stereo not given)	inactive
Cc1nnc(NCc2ccccc2)c2c1nnn2Cc1ccc(F)cc1	inactive
Cc1[nH]c2ccccc2c1C(c1ccccc1)c1cccs1 (stereo not given)	inactive
C=CCNC(=S)N/N=C/c1ccc(C)s1	inactive
COc1ccc(-c2noc(CSc3nc(C)cc(=O)[nH]3)n2)cc1OC	inactive
CCc1cnc2c(c1SCC(=O)c1ccccc1)c(=O)n(C)c(=O)n2C	inactive
Cc1ccc(CSCC(=O)N(C)CC(=O)Nc2cccc(F)c2)cc1	inactive
CCCCOc1ccc(NC(=O)c2cc3c(n(-c4ccc(Cl)cc4)c2=O)CCCC3=O)cc1	inactive
CCN(CC)C(=O)CSC(Nc1cccc(F)c1)=C(C#N)C#N	10 µM (active)
CCN(CCCNC(=O)CSc1cc(=O)n(C)c2cc(Cl)ccc12)c1cccc(C)c1	inactive
COc1cc(CN(C(=O)c2ccccc2Br)c2ccccn2)cc(OC)c1OC	inactive
O=C(C[n+]1ccc2c(c1)nnn2-c1ccccc1)c1ccc(Cl)cc1	inactive
CCn1c(/C=C/c2ccc([N+](=O)[O-])o2)nc2ccccc2c1=O	22.4 µM (active)
COc1ccc(-n2c(=O)c3sc4ccccc4c3n(CC(=O)Nc3cccc(C)c3)c2=O)cc1	inactive
CCOC(=O)CCCNC(=O)CN1C(=O)NC(CCc2ccccc2)C1=O (stereo not given)	inactive
CCCN(CCC)CCCNC(=O)Cn1ncc2c3ccccc3n(Cc3ccccc3)c2c1=O	inactive
COc1ccc(C)cc1N(CC(=O)N1CCC(C)CC1)S(=O)(=O)c1ccc(C)cc1	inactive
CCOCCCNC(=O)c1c(NC(=O)Cc2coc3ccc(C)cc23)sc2c1CCC2	inactive
Cc1ccc(NC(=O)c2nc(S(=O)(=O)Cc3cccc(C)c3)ncc2Cl)cc1	inactive
Cc1cc(C)nc(-n2nc(C)cc2NC(=O)c2ccc(F)cc2F)n1	12.6 µM (active)

— PubChem BioAssay AID602313 (National Center for Advancing Translational Sciences (NCATS), 2012)
